Eleven compounds from PubChem BioAssay (NCI) can be followed below.

Where “and” joins values, the source holds several entries; their conditions need not be identical. Equal entries are not always repeated. This is part of a sample that, as a whole, favours compounds with a hit. Of some 83,000 tested, about 20% had one in any assay.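 48-hour exposure, single concentration, 96-well plates; percent growth endpoint where 0 means no net growth. Active: below 10.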 A number with no mark means an inactive call. Calls of active or inactive are those of the source.

Some test systems named below: HCT-15 colon; HT29 colon; SNB-75 CNS; SNB-19 CNS; U251 CNS; PC-3 prostate; SK-MEL-5 melanoma; UACC-62 melanoma; LOX IMVI melanoma; SK-MEL-28 melanoma; SK-MEL-2 melanoma; EKVX NSCLC; SN12C renal; TK-10 renal; ACHN renal; CAKI-1 renal; A498 renal; CCRF-CEM leukemia; MOLT-4 leukemia; UO-31 renal.
Assay in all cases: NCI-60 one-dose screen, 48 h (100 = growth as untreated, 0 = no growth, -100 = all killed)
What all share (conditions): 10 µM unless noted

Consider `CCOC(=O)CCCn1c(-c2ccccc2)cc(-c2ccccc2)c(C#N)c1=O`, for which the growth in the assay with HCT-15 colon was 82.3%; in the assay with HT29 colon, 88.1%; with SNB-75 CNS it was 71.2%; with SNB-19 CNS it was 93.5%; in the assay on U251 CNS, 98.7%; in the assay with PC-3 prostate, 63.8%. Further, the growth in the assay with SK-MEL-5 melanoma was 92.7%; in the assay with UACC-62 melanoma, 59%; in the assay with LOX IMVI melanoma it was 84.7%; with SK-MEL-28 melanoma, 88.7%; in the assay on SK-MEL-2 melanoma, 94.8%; in the assay with EKVX NSCLC, 93.4%. Further, the growth in the assay on SN12C renal was 84.6%; with TK-10 renal it was 113%; in the assay with ACHN renal it was 94.7%; with CAKI-1 renal, 57.3%; with A498 renal it was 25.7%; with CCRF-CEM leukemia it was 88.4%. Besides, the growth in the assay on MOLT-4 leukemia was 82.1%.

On to `O=C(NNc1ccccc1)c1ccccc1`, for which the growth in the assay with HCT-15 colon is 47.7% and 40.7%; with HT29 colon it was 85.5% and 84.8%; in the assay with SNB-75 CNS, 70.6% and 87.6%; with SNB-19 CNS, 95% and 99.3%; in the assay with U251 CNS it was 90.8%; in the assay with PC-3 prostate it was 75.1% and 53.8%. Besides, the growth with SK-MEL-5 melanoma is 98.8% and 100%; in the assay with UACC-62 melanoma, 29.6% and 30.9%; with LOX IMVI melanoma it was 58.4% and 52.7%; in the assay on SK-MEL-28 melanoma, 89.8% and 108%; in the assay on SK-MEL-2 melanoma, 81.5% and 49.8%; in the assay on SN12C renal it was 84.5% and 80%. In addition, the growth was 51.1% with UO-31 renal; 65.3% with TK-10 renal; 57% and 38.5% in the assay on ACHN renal; 22.7% with CAKI-1 renal; 118% and 103% in the assay with A498 renal; 56.8% and 49.8% with CCRF-CEM leukemia. Further, the growth with MOLT-4 leukemia was 54.4% and 41.3%.

Take `O=C(CCl)n1nnnc1Cc1ccccc1`: the growth was 102% in the assay with HCT-15 colon; 95.6% with HT29 colon; 84.9% in the assay with SNB-75 CNS; 96.4% with SNB-19 CNS; 90.3% in the assay on U251 CNS; 94.7% in the assay on PC-3 prostate. Further, the growth with SK-MEL-5 melanoma is 109%; in the assay on UACC-62 melanoma, 89.5%; in the assay on LOX IMVI melanoma, 87%; with SK-MEL-28 melanoma, 110%; in the assay on SK-MEL-2 melanoma, 86.9%; in the assay on EKVX NSCLC, 105%. Also, the growth with SN12C renal was 92.2%; with TK-10 renal it was 88.1%; with ACHN renal it was 95.1%; in the assay with CAKI-1 renal it was 92.4%; with A498 renal it was 109%; with MOLT-4 leukemia it was 94.2%.

Turning to `CCCCn1c(C(=O)c2c[nH]c3ccccc23)n[nH]c1=S`, the growth with HCT-15 colon was 99%; with HT29 colon, 99.8%; in the assay with SNB-75 CNS, 81.2%; in the assay on SNB-19 CNS it was 100%; with U251 CNS, 100%; in the assay on PC-3 prostate it was 93.8%. The growth is 99.9% in the assay on SK-MEL-5 melanoma; 81.7% with UACC-62 melanoma; 96.4% with LOX IMVI melanoma; 117% with SK-MEL-28 melanoma; 91.9% in the assay on SK-MEL-2 melanoma; 90.3% in the assay with EKVX NSCLC. Further, the growth in the assay with SN12C renal was 90%; in the assay with TK-10 renal it was 132%; with ACHN renal, 102%; in the assay with CAKI-1 renal, 79.3%; in the assay on A498 renal, 92.1%; in the assay on CCRF-CEM leukemia, 91.3%. In the assay on MOLT-4 leukemia, the growth is 103%.

In the case of `CN1CCN(Cc2ccc(NC(=O)c3nc4ccc5[nH]ncc5c4c4c3CCCC4)cc2C(F)(F)F)CC1`, the growth in the assay with HCT-15 colon was -74.6% (active); in the assay with HT29 colon, -83.2% (active); with SNB-75 CNS, -90% (active); with SNB-19 CNS it was -88.8% (active); in the assay on U251 CNS, -91% (active); in the assay on PC-3 prostate, -83.5% (active). Besides, the growth with SK-MEL-5 melanoma was -92.6% (active); in the assay on UACC-62 melanoma, -87.5% (active); with LOX IMVI melanoma, -94.9% (active); in the assay with SK-MEL-28 melanoma, -85.8% (active); in the assay on SK-MEL-2 melanoma it was -63.5% (active); in the assay on EKVX NSCLC, 37.2%. The growth in the assay with SN12C renal was -88.7% (active); with TK-10 renal it was -86.7% (active); with ACHN renal, -79.4% (active); in the assay on CAKI-1 renal, -46.6% (active); in the assay on A498 renal, 92.9%; in the assay with CCRF-CEM leukemia, -11.1% (active). In the assay on MOLT-4 leukemia, the growth is -27% (active).

Regarding `C=C(CNCCc1ccc(O)cc1)[C@@H]1CC[C@]2(CO)CC[C@]3(C)[C@H](CC[C@@H]4[C@@]5(C)CCC(NCCc6ccc(O)cc6)C(C)(C)[C@@H]5CC[C@]43C)[C@@H]12` (stereo partly drawn), the growth in the assay with HCT-15 colon is -86.9% (active); in the assay on HT29 colon, -87.7% (active); in the assay on SNB-75 CNS, -87.3% (active); with SNB-19 CNS, -85.4% (active); with U251 CNS it was -88.4% (active); with PC-3 prostate, -75.6% (active). Further, the growth is -93.5% (active) with SK-MEL-5 melanoma; -88% (active) in the assay on UACC-62 melanoma; -86.3% (active) with LOX IMVI melanoma; -87.6% (active) in the assay on SK-MEL-28 melanoma; -84.2% (active) in the assay on SK-MEL-2 melanoma; -85.7% (active) in the assay on EKVX NSCLC. Moreover, the growth in the assay on SN12C renal was -85.1% (active); in the assay on TK-10 renal, -92.6% (active); in the assay with ACHN renal, -98.9% (active); in the assay on CAKI-1 renal, -57.7% (active); in the assay with A498 renal it was -96.6% (active); in the assay with CCRF-CEM leukemia, -43.1% (active). Also, the growth with MOLT-4 leukemia was -49.1% (active).

With `Cc1nc(Nc2ncc(C(=O)Nc3c(C)cccc3Cl)s2)cc(N2CCN(CCO)CC2)n1`, the growth with HCT-15 colon is 32.5% and 21.3%; in the assay on HT29 colon it was 5.06% (active) and -19.7% (active); in the assay on SNB-75 CNS, -32.6% (active) and -35.7% (active); in the assay with SNB-19 CNS it was 68.7% and 40.1%; with U251 CNS, 57.6% and 37.2%; in the assay on PC-3 prostate, 54.1% and 40.7%. Further, the growth was 66.6% and 53.8% in the assay on SK-MEL-5 melanoma; 55.3% and 34.9% in the assay with UACC-62 melanoma; -66.3% (active) and -93.8% (active) in the assay with LOX IMVI melanoma; 64% and 36% in the assay on SK-MEL-28 melanoma; 41.5% and 33.2% in the assay with EKVX NSCLC; 24% and 18.3% in the assay on SN12C renal. For the same compound, the growth in the assay on UO-31 renal was -0.429% (active) and -14.3% (active); in the assay with TK-10 renal, -7.96% (active) and -61.7% (active); with ACHN renal it was 1.96% (active) and -15.4% (active); in the assay on CAKI-1 renal, -44.3% (active) and -28.7% (active); with A498 renal, -24.2% (active) and -40.1% (active); in the assay with CCRF-CEM leukemia, 77.3% and 41.6%. For the same compound, the growth in the assay on MOLT-4 leukemia was 66.1% and 29.6%.

On to `[Cu+].[NH-][C@H]1C[N-]C(=O)[C@H]([C@H]2CCN=C(N)N2)[N-]C(=O)/C(=C\NC(N)=O)[N-]C(=O)[C@H](CNC(=O)C[C@@H](N)CCCN)[N-]C(=O)[C@H](CO)[N-]C1=O`, for which the growth in the assay with HCT-15 colon is 100%; with HT29 colon, 104%; in the assay on SNB-75 CNS, 88.2%; with SNB-19 CNS, 103%; in the assay on U251 CNS, 101%; with PC-3 prostate, 96%. The growth with SK-MEL-5 melanoma was 109%; with UACC-62 melanoma, 92.1%; with LOX IMVI melanoma it was 98.7%; in the assay on SK-MEL-28 melanoma, 110%; in the assay on SK-MEL-2 melanoma it was 108%; with EKVX NSCLC it was 109%. Moreover, the growth in the assay with SN12C renal was 103%; with TK-10 renal, 98.1%; in the assay on ACHN renal it was 108%; in the assay on CAKI-1 renal it was 87.8%; with A498 renal it was 85.7%; with CCRF-CEM leukemia, 99.9%. In the assay on MOLT-4 leukemia, the growth was 102%.

Take `O=C(Nc1ccc2ccccc2c1)c1cc2ccccc2cc1O`: the growth was 85.9% in the assay with HCT-15 colon; 98.9% in the assay with HT29 colon; 103% with SNB-75 CNS; 97.9% with SNB-19 CNS; 87.2% in the assay on U251 CNS; 78% with PC-3 prostate. In addition, the growth is 86.7% in the assay on SK-MEL-5 melanoma; 72.5% with UACC-62 melanoma; 94.4% with LOX IMVI melanoma; 89.1% in the assay with SK-MEL-28 melanoma; 79.3% with SK-MEL-2 melanoma; 99.7% in the assay on EKVX NSCLC. Besides, the growth is 89.2% in the assay with SN12C renal; 103% in the assay on TK-10 renal; 89.2% in the assay on ACHN renal; 87.1% in the assay with CAKI-1 renal; 90.4% with A498 renal; 75% in the assay with CCRF-CEM leukemia. In addition, in the assay on MOLT-4 leukemia, the growth was 82.2%.

With `CCCCC#Cc1c(/C=C(\CCCC)SCC)n(C)c(=O)[nH]c1=O`, the growth is 89.8% in the assay with HCT-15 colon; 92.6% in the assay on HT29 colon; 90.1% in the assay with SNB-75 CNS; 107% in the assay on SNB-19 CNS; 117% in the assay with U251 CNS; 94.1% in the assay with PC-3 prostate. The growth is 99% with SK-MEL-5 melanoma; 90.4% in the assay on UACC-62 melanoma; 96.6% in the assay with LOX IMVI melanoma; 118% in the assay on SK-MEL-28 melanoma; 67.1% in the assay on SK-MEL-2 melanoma; 104% with EKVX NSCLC. Moreover, the growth in the assay on SN12C renal is 101%; in the assay with TK-10 renal it was 104%; in the assay with ACHN renal, 101%; in the assay on CAKI-1 renal it was 102%; with A498 renal, 72%; in the assay on CCRF-CEM leukemia, 95%. In the assay with MOLT-4 leukemia, the growth was 62.1%.

Regarding `C=CCNC(=O)Cc1c(-c2ccc(OC)cc2)oc2c(OC)c3c(c(OC)c12)OCO3`, the growth with HCT-15 colon was 86.7%; in the assay on HT29 colon it was 86.5%; in the assay with SNB-75 CNS, 96.4%; with SNB-19 CNS, 95.3%; in the assay on U251 CNS, 105%; in the assay with PC-3 prostate, 95.2%. Further, the growth in the assay with SK-MEL-5 melanoma was 96.3%; in the assay with UACC-62 melanoma, 89%; in the assay with LOX IMVI melanoma it was 93%; with SK-MEL-28 melanoma it was 109%; in the assay with SK-MEL-2 melanoma it was 108%; in the assay with EKVX NSCLC, 107%. Also, the growth with SN12C renal was 94.6%; in the assay with TK-10 renal, 110%; in the assay on ACHN renal, 104%; with CAKI-1 renal, 87.8%; in the assay on A498 renal, 55%; in the assay on CCRF-CEM leukemia it was 94.1%. For the same compound, in the assay on MOLT-4 leukemia, the growth was 99.7%.
